The list is not random: actives were taken first. Their share in the collection is about 21%.
VP16 counter – VP16 counterscreen qHTS for inhibitors of ROR gamma transcriptional activity | Potency, µM (series often up to 53.6 µM), usual class: inhibitors | Drosophila S2 Gal4-VP16 UAS-luciferase, luminescence, 20 h | 310,000 tested, 3.5% active;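 also: Gal4-VP16 expression switched on by copper sulfate through the metallothionein promoter; nearly all actives have a fitted effect of over 50% in size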
DT40 TDP1 no CPT – qHTS for Inhibitors of human tyrosyl-DNA phosphodiesterase 1 (TDP1): qHTS in cells in absence of CPT. DT40 Tdp1-/- hTDP1 cells, no CPT, ATP luminescence, 48 h. Potency, µM (highest dose often 46.2 µM), actives largely listed as inhibitors. 420,000 tested, 15% active. AID 686978, 2013; also: nearly all actives have a fitted effect of over 55% in size
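Compound effects on proliferation are scored in DT40 Tdp1-/-;hTDP1 cells in the absence of CPT. ATP levels (CellTiter-Glo luminescence) are recorded after a ≥48 hr, 37 °C incubation.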
RORgamma inh – qHTS for inhibitors of ROR gamma transcriptional activity; Nuclear receptor ROR-gamma (Mus musculus), P51450; Potency, µM (series often up to 53.6 µM), most hits filed as inhibitors; Drosophila S2 Gal4-RORgamma UAS-luciferase reporter, 20 h; 310,000 tested, 5.4% active; also: nearly all actives have a fitted effect of over 60% in size
Target sequence (P51450 whole entry, looked up, the tested form may be a part): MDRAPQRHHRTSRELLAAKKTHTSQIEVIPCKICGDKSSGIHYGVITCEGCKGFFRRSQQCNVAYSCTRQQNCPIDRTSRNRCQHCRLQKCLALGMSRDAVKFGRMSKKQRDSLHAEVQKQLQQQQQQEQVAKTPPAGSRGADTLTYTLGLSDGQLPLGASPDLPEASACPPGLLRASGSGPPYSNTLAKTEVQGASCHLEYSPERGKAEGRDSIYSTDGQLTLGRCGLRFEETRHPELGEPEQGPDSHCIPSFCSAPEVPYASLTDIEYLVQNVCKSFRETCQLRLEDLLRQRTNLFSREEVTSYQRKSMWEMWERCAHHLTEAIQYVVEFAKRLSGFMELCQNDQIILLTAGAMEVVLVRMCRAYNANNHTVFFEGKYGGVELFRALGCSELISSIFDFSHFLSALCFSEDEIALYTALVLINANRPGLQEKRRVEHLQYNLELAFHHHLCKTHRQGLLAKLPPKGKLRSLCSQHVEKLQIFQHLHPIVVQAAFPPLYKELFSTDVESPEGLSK
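Compounds are pin-transferred onto Drosophila Schneider cells expressing a copper-inducible Gal4–ROR gamma transactivation domain fusion. After 1 hr, copper sulfate is added to 700 uM final; luciferase is read 20 hr later.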
IL1B secr inh – qHTS for Inhibitors of Inflammasome Signaling: IL-1-beta AlphaLISA Primary Screen | THP-1 LPS/ATP IL-1B secretion, AlphaLISA, 16 h; active compounds read low | activity change, % at 57.5 µM | 360,000 tested, 4.7% active | AID 743279, 2014; in the data active = activity change below about -50%; inconclusive = mostly about -30% to -49%
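THP-1 cells pretreated 1 hr with compounds (up to 57.5 uM final), then stimulated with LPS (250 ng/mL final) plus ATP (1.25 mM final); secreted IL-1B measured by AlphaLISA after 16 hr, decreased signal indicating inhibition.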
ELG1 DNA repair – qHTS screen for small molecules that inhibit ELG1-dependent DNA repair in human embryonic kidney (HEK293T) cells expressing luciferase-tagged ELG1 | HEK293T ELG1-luciferase reporter, luminescence, 16 h; DNA damage induced by 5-fluorouridine | Potency, µM (top dose mostly 46.1 µM), actives largely listed as inhibitors | 330,000 tested, 2.3% active; also: nearly all actives have a fitted effect of over 55% in size
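Luminescence from the luciferase reporter, measured 30 min after ONE-Glo reagent at room temperature, was the read-out. Beforehand, 2,000 cells per well were exposed for 16 hr at 37 °C to 5-fluorouridine together with compound or vehicle.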
TDP1 cell CPT – qHTS for Inhibitors of human tyrosyl-DNA phosphodiesterase 1 (TDP1): qHTS in cells in presence of CPT. 420,000 tested, 12% active. chicken DT40 Tdp1-/-;hTDP1 cells + 20 nM CPT, ATP luminescence, 48 h. AID 686979, 2013. Potency, µM (top dose mostly 46.2 µM), actives largely listed as inhibitors; also: nearly all actives have a fitted effect of over 55% in size
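Chicken DT40 Tdp1-/- cells complemented with human TDP1, 400 cells/well, exposed to compounds plus 20 nM camptothecin for at least 48 h at 37 C; viability read as ATP content by CellTiter-Glo luminescence.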
Hits are given with their value; . = inactive; ? = inconclusive; / = no result given. Unless noted, calls follow the shape of the dose curve; as a rule, active = well fitted curve in the direction sought with a large enough effect; inconclusive = small, poorly fitted or top-dose-only effect, or another doubt; inactive = no such curve, though single readings can be large; an effect the other way counts as inactive or inconclusive.

SMILES | VP16 counter | DT40 TDP1 no CPT | RORgamma inh | IL1B secr inh | ELG1 DNA repair | TDP1 cell CPT
COc1ccc(NS(=O)(=O)c2cc(OC)ccc2NC(=O)c2cc(C)oc2C)cc1 | . | 2.6µM | . | . | ? | 5.2µM
COc1ccc(-c2nc(-c3ccccc3)c(Nc3ccc4ccccc4c3)o2)cc1 | . | / | ? | / | / | /
COc1ccccc1C(=O)Nc1c(-c2ccccc2)nc2ccccn12 | . | ? | . | . | . | 23µM
CC(C)C[C@@H](CN1CCC[C@@H]1CN1C(=S)NC[C@@H]1Cc1ccc(O)cc1)N1C[C@H](Cc2ccc(O)cc2)N(CCc2ccccc2)C1=S | / | 21µM | / | -59 | / | ?
O=C(Nc1ccc(O)cc1)c1cc2ccccc2c(=O)s1 | . | 16µM | . | . | ? | ?
CCCN(CC(=O)Nc1ccccc1C)C(=O)c1ccc(=O)n(Cc2ccccc2)n1 | / | . | / | -87.0 | . | .
Cc1ccc(NC(=O)c2ccc3oc(=O)c(S(=O)(=O)c4ccccc4)cc3c2)cc1C | / | . | / | / | / | .
Cc1c(Cl)ccc2sc(N3CCN(C(=O)CS(=O)(=O)c4ccccc4)CC3)nc12 | / | 4.1µM | / | / | / | 6.5µM
COc1ccc(NC(=O)CNCc2cccs2)c(OC)c1 | / | . | / | . | / | .
CC(=O)c1ccc(OCC(=O)NC2CCCCCC2)cc1 | / | . | / | . | ? | .
CCn1c(SCC(=O)N2CCN(c3ccccc3)CC2)nnc1-c1c[nH]c2ccccc12 | ? | ? | ? | . | 13µM | 20.6µM
CC1CCN(CC(O)COC2CCC(C(C)(C)C)CC2)CC1 (stereo not drawn) | . | 18µM | . | ? | . | 23µM
Cc1ccc(NC(=O)c2sc3ccccc3c2Cl)cc1 | / | . | / | / | / | .
Cc1cc(C)n(-c2nc3cc(Cl)ccc3nc2Nc2ccc(C)c(F)c2)n1 | / | . | / | / | / | .
CC(=O)N(c1ccc2oc(=O)sc2c1)S(=O)(=O)c1cccc2cccnc12 | . | ? | . | . | . | ?
CCOc1ccccc1C(=O)NC1(C(F)(F)F)C(=O)Nc2c1c(=O)[nH]c(=O)n2-c1ccccc1 (stereo not drawn) | / | . | / | / | / | .
CCN(CC)P(=O)(Nc1cccc(C(F)(F)F)c1)c1ccc(N(C)C)cc1NC(=O)c1ccco1 (stereo not drawn) | . | ? | . | ? | 21µM | ?
NC(=O)c1sc2nc(-c3ccccc3)ccc2c1N | . | . | ? | . | ? | .
CCOc1ccc(CCN2C(=O)C3C4C=CC(C4)C3C2=O)cc1OCC (stereo not drawn) | . | . | ? | . | ? | .
c1ccc(Cn2ncc3c(N4CCN(C(c5ccccc5)c5ccccc5)CC4)ncnc32)cc1 | . | 21µM | . | . | . | 18µM
COc1ccccc1C/C(N)=N/OC(=O)c1cccc([N+](=O)[O-])c1C | 13µM | ? | . | . | 23µM | ?
COc1ccc(CCNC(=O)CCCn2c(=O)c3ccccc3n(CC(=O)Nc3cccc(C)c3)c2=O)cc1OC | / | 18µM | / | / | / | ?
COc1ccc(N2CCN(C(=O)Cn3nc(Cc4cccnc4)c4ccccc4c3=O)CC2)cc1 | / | ? | / | / | / | .
CCn1c(-c2ccccc2F)nc2cc(C(=O)NCc3ccc(C)o3)cc(NC(C)=O)c21 | / | . | / | / | / | .
Cc1c(Cl)cccc1NC(=O)N1CCCC1 | . | . | . | . | . | .
CCC(C)NC(=O)c1cn(CC)c2cc(N3CCN(C(=O)c4ccco4)CC3)c(F)cc2c1=O (stereo not drawn) | . | 13µM | . | . | 21µM | 16µM
CCCS(=O)(=O)c1c(S(=O)(=O)CCC)c2c(C)cccn2c1C(=O)OC | . | 13µM | . | . | ? | 13µM
CN(C(=O)c1cccc(NC(=O)Cc2ccc(NC(=O)C3CCCN(C(=O)C4CC4)C3)cc2)c1)C1CCCC1 (stereo not drawn) | / | ? | / | ? | / | .
